Bioassay records from PubChem BioAssay.
Pemphigus Ab inh: human desmoglein-3 autoantibody binding inhibition; P32926; DSG3-coupled beads, scFv-anti-DSG3-GFP binding, flow cytometry; stronger effect = lower value; binding (percent of control), % at 10 µM; 310,000 tested, 0.48% active; AID 588358;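 active = binding more than 3 SD below its plate's average and above zero; inconclusive = below that plate limit but binding exactly zero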;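 also: hits lower antibody fragment binding to DSG3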
GRK2 aptamer HTS: human GRK2 inhibition via aptamer displacement. inhibition of aptamer binding, % at 10 µM. 330,000 tested, 0.59% active. P25098. bead flow cytometry, FAM-aptamer displacement from GRK2. AID 488847;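 active = inhibition of aptamer binding above 40%, roughly 3 SD of noise, on plates passing a quality check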;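 also: median bead fluorescence of bound FAM aptamer so fluorescent compounds give negative values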
HDAC3 inhib: inhibitors of human histone deacetylase 3 | O15379 | recombinant HDAC3, fluorogenic peptide/trypsin coupled, fluorescence | 320,000 tested, 0.15% active | inhibition, % at 8.3 µM; in the data active = inhibition above about 26%, passing the limit was not always enough; inconclusive = no clear call, values can overlap the other calls
Target sequence (O15379 whole entry, looked up): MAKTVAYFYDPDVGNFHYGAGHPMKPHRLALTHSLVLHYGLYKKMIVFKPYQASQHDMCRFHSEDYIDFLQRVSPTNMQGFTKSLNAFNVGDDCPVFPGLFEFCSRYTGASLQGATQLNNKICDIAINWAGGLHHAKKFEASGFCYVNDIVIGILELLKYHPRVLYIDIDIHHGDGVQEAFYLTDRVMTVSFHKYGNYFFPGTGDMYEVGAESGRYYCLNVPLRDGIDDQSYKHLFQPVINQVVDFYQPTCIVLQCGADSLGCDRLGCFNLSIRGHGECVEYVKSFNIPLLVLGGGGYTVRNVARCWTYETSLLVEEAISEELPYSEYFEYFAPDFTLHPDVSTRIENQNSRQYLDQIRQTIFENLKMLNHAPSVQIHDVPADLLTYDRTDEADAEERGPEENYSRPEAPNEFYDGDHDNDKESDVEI
VLA-4 inh: inhibition in a human VLA-4 binding assay; inhibition, % (about 7 µM as worked out from the volumes in the protocol); P13612; 330,000 tested, 0.2% active; VLA-4 expressing cells, ligand binding flow cytometry
LANA-H2B inh: blocks KSHV LANA binding to histone H2A/H2B | cell-free LANA-H2A/H2B peptide, fluorescence polarization | inhibition, % (concentration not given with the values) | Q9QR71 | 320,000 tested, 0.6% active; in the data active = inhibition mostly above about 10%, no sharp cut-off; inactive = mostly below about 6.7%
PKD1 inh: inhibitors of human PKD1 kinase. PKD1 kinase fluorescence polarization assay. AID 797. inhibition, % (test concentration not listed). 200,000 tested, 0.056% active. Q15139
* = called active by the depositor; ? = inconclusive; . = not tested or not shown; + = active, no number. Hits are enriched below; roughly 1.8% of the tested compounds scored in any of these assays. Rule as the data show it, unless noted: active = inhibition above about 50%; inactive = the rest.

SMILES | Pemphigus Ab inh | GRK2 aptamer HTS | HDAC3 inhib | VLA-4 inh | LANA-H2B inh | PKD1 inh
CCN(CC)CCN1C(=O)C(O)=C(C(=O)c2ccc(C)o2)C1c1ccccn1 (centres undefined) | . | 0 | -1 | 12 | 16* | 14
C=CCn1cccc(C(=O)Nc2ccc(OC)c(Cl)c2)c1=O | 100 | 0 | 6 | 5 | -3 | .
CN(C)c1nc(C(F)(F)F)cc(=O)[nH]1 | 91 | 0 | -4 | 5 | 0 | 0
COc1ccccc1CNC(=O)CCCNC(=O)c1ccc(Cl)cc1 | 116 | 0 | 4 | 12 | 5 | .
Cc1ccc(SSc2cc(C)ccc2N)c(N)c1 | 65* | 0 | 3 | 12 | 1 | .
COc1ccc(C(=O)NN=C(Cc2ccccc2)Cc2ccccc2)cc1OC | 0.8* | 0 | -4 | -19 | 0 | -2
CCC(=O)c1ccc(OCC(=O)OCC(=O)N2CCc3ccccc32)cc1 | 63* | 1 | -2 | -4 | -4 | .
CSC1=C(C#N)C(c2sccc2C)CC(=O)N1 (centres undefined) | 92 | 0 | -3 | 3 | 0 | -1
COc1cc(/C=N/NC(=O)c2cc(-c3c(C)nn(-c4ccccc4)c3C)n[nH]2)ccc1O | 99 | 0 | ? | -2 | -6 | -4
Cc1nn(Cc2ccc(F)cc2)c(C)c1NC(=O)c1cc(-c2ccco2)on1 | 97 | 4 | 4 | -9 | 13* | -1
CCCn1nnnc1SCC(=O)NCc1cccs1 | . | 4 | 3 | -7 | 98* | 7
C[C@@H]1CN([C@H](C)CO)C(=O)c2cc(NC(=O)c3ccncc3)ccc2O[C@@H]1CN(C)C(=O)Nc1ccccc1 | 107 | 0 | 1 | 4 | -2 | .
CSc1nc(SCC(=O)O)c2sc3nc(-c4ccccc4)c4c(c3c2n1)CCC4 | 66* | . | . | . | . | .
CSc1nc(-c2ccco2)nn1C(=O)c1ccccc1 | 103 | 0 | 97* | 6 | -1 | -3
CCc1ccc(C(=O)N/N=C/c2ccc(Cl)cc2Cl)nc1 | . | 1 | 8 | 13 | 40* | 5
COc1ccc(CCNC(=O)c2cccn2C)cc1 | . | 4 | -9 | 17 | 30* | .
Cc1cc2c(cc1S(=O)(=O)NCc1ccc(N(C)C)cc1)OCC(=O)N2 | 112 | 3 | -7 | -9 | 5 | .
CCOc1ccc(NS(=O)(=O)c2cc(C(=O)NCCN3CCOCC3)ccc2C)cc1 | 88 | 4 | 1 | -10 | 1 | .
CC1CCc2c(sc(NC(=O)/C=C/c3cccs3)c2C(=O)O)C1 (centres undefined) | 59* | 3 | 12 | 5 | 0 | .
CCC(=O)N1CCN(c2ccc(NC(=O)c3ccc4c(c3)OCCO4)cc2)CC1 | 76* | 2 | -7 | -14 | 3 | 9
C/C(=N\NC(=S)NC1CCCCC1)c1ccc(O)cc1 | 119 | 0 | 0 | 10 | 0 | -6
O=C(COn1nnc2ccc(Cl)cc21)NC12CC3CC(CC(C3)C1)C2 | 86* | 5 | 5 | 1 | -5 | -5
COC(=O)C1(C(F)(F)F)C2C=CC(C2)N1S(=O)(=O)c1ccc(C)cc1 (centres undefined) | . | 3 | 4 | -7 | -1 | .
CS(=O)(=O)c1ccc(-c2sc3cc4c(cc3c2C(=O)NN2CCOCC2)OCO4)cc1 | 105 | 0 | -18 | -5 | -2 | .
CCOc1ccc(C=NNc2ccc(S(=O)(=O)Nc3ccccc3C(=O)O)cc2[N+](=O)[O-])cc1 | 89* | 2 | 7 | -3 | -1 | .
SMILES | Pemphigus Ab inh | GRK2 aptamer HTS | HDAC3 inhib | VLA-4 inh | LANA-H2B inh | PKD1 inh
O=C(c1cnn(C(=O)c2ccc(O)cc2)c1)c1ccccc1O | . | 4 | 76* | 4 | -2 | -2
C=CCSc1nc(N)c(C#N)c(-c2ccccc2)c1C#N | 81* | 2 | 2 | -2 | 2 | -1
CC(=O)Nc1ccc(NC(=O)CCCN2C(=O)C(c3ccccc3)Oc3cccnc32)cc1 (centres undefined) | 97 | . | . | . | . | .
COc1ccc(C(=O)O/N=C2\CCS(=O)(=O)c3sccc32)cc1 | 100 | 1 | 52* | -4 | -3 | -2
CNc1cc(CSC)nc(SCc2ccc(Cl)cc2Cl)n1 | 102 | 1 | 5 | -8 | -8 | -5
O=C(O)CCCNc1cc(N2CCN(C(=O)c3ccco3)CC2)c2noc3c2c1C(=O)c1ccccc1-3 | 94 | 21 | 9 | -119 | 14 | .
COc1ccc(/C=C/C(=O)NCCCNC(=O)/C=C/c2ccc(OC)c(OC)c2)cc1OC | 110 | 3 | 4 | 0 | 2 | .
Nc1ccccc1NC1CCCCC1 | 115 | . | . | . | . | -3
C=CC[C@@H](CC(=O)N[C@H](CO)Cc1ccccc1)C(=O)N[C@@H](COC(=O)[C@@H](CC=C)Cc1ccc(F)cc1)Cc1ccccc1 | 94 | 4 | 1 | -13 | 175* | .
N#CC1C(=N)Cc2ccccc2-c2ccccc21 (centres undefined) | 93 | . | . | . | . | .
Cc1c(NS(=O)(=O)c2cc(C(=O)OCC(=O)c3ccccc3F)ccc2Cl)c(=O)n(-c2ccccc2)n1C | 99 | . | . | . | . | .
O=C(C1=C(O)C(=O)N(CCCN2CCOCC2)C1c1ccccn1)c1cc2ccccc2o1 (centres undefined) | 99 | 0 | 6 | -11 | 28* | -5
CCOC(=O)C(=O)Cc1cccnn1 | 47* | . | . | . | . | .
Cc1ccccc1NC(=S)N1CCC(C(=O)c2ccc(F)cc2)CC1 | 105 | 0 | 2 | 5 | 28* | 6
C/C(=N\NC(N)=O)c1ccccc1Cl | 100 | 4 | -3 | -5 | 1 | .
Cc1cc(OCC(=O)NC2CC2)c2c(C)cc(=O)oc2c1 | 98 | 1 | -16 | 5 | 13* | .
O=c1cc(N2CCN(c3ccccc3Cl)CC2)[nH]c(=O)n1Cc1ccc(F)cc1 | 85 | 1 | 2 | -8 | -5 | .
S=C(NCc1cccs1)Nc1cccc(Cl)c1 | 100 | 0 | 7 | 2 | -2 | -11
c1ccc(-c2ccccc2OCCCN2CCCC2)cc1 | 72* | 0 | -3 | 6 | 3 | 1
CC1=CC=CN2C1=NC(=O)CC2(C)C(=O)N(CC(=O)NC1CCCC1)c1cc(C)cc(C)c1 (centres undefined) | 101 | 0 | -58 | -2 | -3 | 1
Cc1ccc([C@H]2N[C@]3(CCCN(Cc4ccc(Cl)cc4)C3=O)[C@H]3C(=O)N(Cc4ccccc4)C(=O)[C@@H]23)cc1 | 100 | . | . | . | . | .
